Inconclusive results are not listed. Values without a mark were called inactive. The call rests on the fitted dose curve.
On the % scale 0 is the no-effect control and ±100 the full control effect.

The experiment is described as follows: qHTS assay to identify small molecule agonists or antagonists of the thyroid stimulating hormone receptor (TSHR) signaling pathway - wild type cell line counter screen (AID 1259384). The following applies: HEK293 wild type, cAMP HTRF counter-screen, active compounds read high; series mostly up to 92.4 µM; cAMP activity change: at the top concentration. The text has this:
U.S. Tox21 Program National Center for Advancing Translational Sciences [NCATS] NIH Chemical Genomics Center [NCGC] U.S. Environmental Protection Agency [EPA] National Institutes of Environmental Health Sciences [NIEHS] National Toxicology Program [NTP] U.S. Food and Drug Administration [FDA] Tox21 Assay Overview: TSHR is the receptor for thyrotropin (thyroid stimulating hormone or TSH), a member of the glycoprotein hormone family. TSH is released by the anterior pituitary gland and is the main regulator of thyroid gland growth and development. Upon binding circulating thyrotropin, a G-protein signal cascade activates adenylyl cyclase and […] cAMP concentration is increased. cAMP is a key second messenger involved extensively in cellular signal transduction pathways associated with the majority of G-protein coupled receptors (GPCRs). The activation of these GPCRs by neurotransmitters, lipids, nucleotides, peptides and hormones results in the activation or the inhibition of plasma membrane-bound adenylate cyclase through heterotrimeric G-proteins. A cell-based TSHR-Hek293 assay can be used to identify TSHR agonists. To eliminate the false positive compounds identified from screening a cell-based TSHR-Hek293 cell line, cAMP assay in a wild type Hek293 cells was used as a counter screening.
Tox21 Assay Protocol Summary: Hek293 cells (wild type) were dispensed at 800 cells/4 uL/well in 1536-well white plates using a Multidrop dispenser. After the assay plates were incubated at a 37 C/5% CO2 incubator for 18 hrs, 23 nL of compounds dissolved in DMSO, positive controls or DMSO only was transferred to the assay plate by a pin tool, followed by 1 ul medium containing Ro20-1724. After 30 min of incubation at room temperature, 2.5 ul/well of cAMP-d2 and 2.5 ul/well of anti-cAMP-cryptate were added respectively into the assay plates using a Flying Reagent Dispenser. The plates were incubated at room temperature for 1 hr. The fluorescence intensity in the plates was measured using an Envision plate reader. Each test compound was measured at 15 concentrations and in triplicates.
Take `CC(=O)c1ccccc1[N+](=O)[O-]`: the “cAMP activity change” value was -2.09%. Next, `Cc1onc(-c2c(Cl)cccc2Cl)c1C(=O)Cl`: -5.42% [at 42.5 µM]; `CCN[C@H]1C[C@H](C)S(=O)(=O)c2sc(S(N)(=O)=O)cc21`: 2.35% [at 42.5 µM]; `O=C(O)c1cc(C(=O)O)cc(C(=O)O)c1`: -6.04%. Next, `C[C@@H]1C[C@H]2[C@@H]3C[C@H](F)C4=CC(=O)C(Cl)=C[C@]4(C)[C@@]3(F)[C@@H](O)C[C@]2(C)[C@@]1(O)C(=O)CO`: 0.0524% [at 42.5 µM]. Next, `CNCCO`: 1.21%. As to `Cc1ccc(-c2ncc(Cl)cc2-c2ccc(S(C)(=O)=O)cc2)cn1`, the “cAMP activity change” value was 6.05% [at 42.5 µM]. For `CC1=NN(c2cc(S(=O)(=O)O)ccc2Cl)C(=O)C1N=Nc1ccccc1` (stereo not given), the “cAMP activity change” value was 0.038%. Next, `O=C(CO)[C@@H](O)[C@H](O)[C@H](O)CO`: -1.02%; `CO[Si](C)(OC)c1ccccc1`: -1.32%. Next, `CC(C)(C)c1ccc(-c2ccc(C(C)(C)C)cc2)cc1`: -3.54%; `CCCCCCCCN1CCCC1=O`: -7.99%. Next, `CCN1C=CN(C)C1C` (stereo not given): 8.18%. On to `CC1=NS(=O)(=O)c2cc(Cl)ccc2N1`, for which the “cAMP activity change” value is -3.62% [at 42.5 µM]. Next, `CCCC(C)C(=O)OCC` (stereo not given): 0.47%; `O=[N+]([O-])c1ccc(/C=N\O)o1`: 1.98% [at 42.5 µM].

As to `CC/C=C\CCOC(C)OCC` (stereo not given), the “cAMP activity change” value is 2.15% [at 42.5 µM]. Regarding `CCCCCCCCCCCCCCC(=O)O`, the “cAMP activity change” value was 1.85%. As for `NC(N)=NCCN1CCCCCCC1`, the cAMP activity change was 3.9% [at 0.349 µM]. Next, `CC(C)=CCC/C(C)=C/C#N`: -2.39%.

As for `NCCCC(N)(C(=O)O)C(F)F` (stereo not given), the “cAMP activity change” value was 7.88% [at 42.5 µM]. Next, `Cc1ncc(COP(=O)(O)O)c(C=O)c1O`: 2.21% [at 42.5 µM]. Next, `NO`: -0.708%; `Clc1cc(Cl)c(Cl)nc1Cl`: -1.6%. Next, `CN1CCC(=C2c3ccccc3CCc3cccnc32)CC1`: 4.5% [at 42.5 µM].

Turning to `CCOC(=O)COC(=O)c1ccccc1C(=O)OCC`, the “cAMP activity change” value is -2.67%.

With `CCCOC(=O)CC`, the “cAMP activity change” value was -1.94%.

As for `CC(=O)Nc1ccc(OCC(O)CNC(C)C)cc1` (stereo not given), the “cAMP activity change” value is -5.92% [at 42.5 µM]. The figure for `CCC(C(=O)NC(=O)NC(C)=O)c1ccccc1` (stereo not given) is 0.682% [at 42.5 µM]; for `Nc1ccncc1N` it is -1.43% [at 42.5 µM]; for `CN(C)CCCCCCN(C)C` it is 3.74%. Next, `CC(C)CC(C)(N)C#N` (stereo not given): 5.18%. Next, `CO/N=C(\C(=O)N[C@@H]1C(=O)N2C(C(=O)O)=C(CSc3nc(=O)c(O)nn3C)CS[C@H]12)c1csc(N)n1`: 0.172% [at 42.5 µM]; `CN(C)C(=O)Oc1ccc[n+](C)c1`: 0.0562% [at 42.5 µM]; `CCOCC(C)O` (stereo not given): 2.25%. As to `C=CC(C)(CCC=C(C)C)OC(=O)CC` (stereo not given), the “cAMP activity change” value is -6.14%. Next, `CC(C)(C)C(=O)Oc1ccc(S(=O)(=O)Nc2ccccc2C(=O)NCC(=O)O)cc1`: 4.9% [at 42.5 µM]; `CN(C)CCCN(C)CCCN(C)C`: -0.589%; `O=S(=O)(O)c1cccc(S(=O)(=O)O)c1`: -4.47%. `C=CN1CCCCCC1=O`: the “cAMP activity change” value was -2.17%.

(Values after PubChem BioAssay (Tox21).)
